Bioassay records (PubChem)
Rows were chosen to be rich in hits. Some 3.2% of all compounds tested hit in one or more screens of this group.
PK Bst – alters activity of Bacillus stearothermophilus pyruvate kinase | purified pyruvate kinase, luminescence ATP production; ribose 5-phosphate activator present at AC10 | Potency, µM | hit rate 1.2% among 51,000; in the data active means potency below about 11 µM; inconclusive means mostly about 12 µM to 25 µM;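 the screen sought inhibitors and activators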
Luciferase inh – blocks Photinus pyralis firefly luciferase activity. P08659. purified firefly luciferase, luminescence, 8 min. Potency, µM (highest dose often 57.1 µM), actives largely listed as inhibitors. hit rate 2.2% among 72,000. AID 411; active means well fitted inhibition curve with a large enough effect; inconclusive means small, poorly fitted or top-dose-only effect; further: nearly all actives have a fitted effect of over 40% in size
Target sequence (P08659 whole entry, looked up): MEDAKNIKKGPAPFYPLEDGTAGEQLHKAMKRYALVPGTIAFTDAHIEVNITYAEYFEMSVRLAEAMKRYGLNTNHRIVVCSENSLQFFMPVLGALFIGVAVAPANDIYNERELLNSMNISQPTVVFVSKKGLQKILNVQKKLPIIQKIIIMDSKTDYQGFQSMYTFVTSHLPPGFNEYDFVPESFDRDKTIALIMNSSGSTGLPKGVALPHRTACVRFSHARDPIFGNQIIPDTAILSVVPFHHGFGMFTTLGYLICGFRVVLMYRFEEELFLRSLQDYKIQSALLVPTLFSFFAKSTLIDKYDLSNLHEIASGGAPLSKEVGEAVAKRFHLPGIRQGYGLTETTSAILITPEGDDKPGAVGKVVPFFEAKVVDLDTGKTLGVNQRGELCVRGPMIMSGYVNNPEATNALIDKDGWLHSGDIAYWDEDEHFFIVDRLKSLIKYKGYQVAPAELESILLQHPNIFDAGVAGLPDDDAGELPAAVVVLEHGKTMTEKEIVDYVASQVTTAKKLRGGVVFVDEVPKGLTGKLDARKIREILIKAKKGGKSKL
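Substrate buffer containing 10 uM ATP (pH 7.2 imidazole, Mg2+, KCl, detergent, BSA) is dispensed, compound pinned in, then luciferase/luciferin detector mix added. After 8 min at ambient temperature, light output is measured.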
GBA mod – alters purified human glucocerebrosidase activity. P04062. purified enzyme, resorufin glucoside fluorescence (screen aimed at inhibitors), 20 min. Potency, µM. hit rate 1.1% among 48,000; in the data active means potency below about 15 µM; inconclusive means mostly about 16 µM to 33 µM;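 further: the screen sought inhibitors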
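Wild-type enzyme at 0.2 nM final in 50mM citric acid/KH2PO4, 10mM sodium taurocholate, 0.01% tween-20, pH 5.9, with resorufin beta-D-glucopyranoside at 30 uM final. Compounds titrated, 20 min at RT, red fluorescence read; AC50 from titration.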
Hits are given with their value; n = inactive; u = inconclusive; x = not tested or not shown; [ ] = dose if it differs, or a comment.

SMILES	PK Bst	Luciferase inh	GBA mod
CC(C)C(=O)Nc1cccc(-c2nc3ccccc3o2)c1	n	n	n
CCOc1ccc(OCc2cccc(C(=O)N3CCCC3)c2)cc1	u	12.6µM	n
c1cncc(-c2cc(-n3ccnc3)ncn2)c1	x	n[2.29 µM]	x
Cn1c2ccc(F)cc2c2ncn(CCN3CCOCC3)c(=O)c21	x	n	n
O=C(COc1ccccc1O)c1cccs1	n	n	n
Cc1cccc(CNc2ccnc(-c3ccccc3CN(C)C)n2)c1	x	n[2.29 µM]	x
c1cc(-c2nnc(-c3ccncc3)o2)ccn1	x	n	x
Oc1ccccc1C1Nc2cccc3cccc(c23)N1	3.6	n	n
COc1ccc(NS(=O)(=O)c2cccc(C(=O)O)c2)cc1	n	n	n
CCCCC[C@@H](O)[C@@H]1C(=O)O[C@@H](C)[C@@H](O)\C=C/C=C\C=C/C=C\C=C(\C)[C@H](O)C[C@H](O)C[C@H](O)C[C@H](O)C[C@H](O)C[C@H](O)C[C@@H]1O	x	n[11.4 µM]	x
COc1cccc(Cn2c(=O)c(-c3ccccc3)nc3cncnc32)c1	x	n[11.4 µM]	x
Cc1cc(C(=O)CN2C(=O)c3ccccc3C2=O)c(C)n1Cc1cccs1	11.3	7.94µM	n
CN1CCCN([C@@H](c2ccccc2)c2ccc(Cl)cc2)CC1	x	n	x
N#Cc1cccc(NC(=O)N2CC3(CCN(C(=O)c4cccc(F)c4)CC3)C2)c1	x	n[11.4 µM]	x
Cc1ccc2nc3ccc(N4CCN(C)CC4)nn3c(=O)c2c1	x	7.9µM	x
COc1ccc(OC)c(NC(=O)C2CCCC2)c1	n	n	n
COc1ccc(-c2nnc(SCC(=O)Nc3cc(C)on3)n2N)cc1OC	n	n	n
Cc1ccc(-c2nc3cc(NC(=O)C(C)C)ccc3o2)cc1C	1.7	2µM	n
Cn1c(N2CCOCC2)nc(-c2ccccc2)c1-c1ccccc1	n	n	8.58
Oc1[nH]c2ccccc2c1C=NCC1CCCO1 (stereo not given)	n	n	n
COC(=O)c1[nH]c2cc(OC)c(OC)cc2c1NC(=O)c1cccc(OC)c1	n	7.94µM	n
Cc1cc(C(=O)OCC(=O)N2CCOCC2)c2ccccc2n1	n	n	n
O=C(CCCCCn1c(=S)[nH]c2cc3c(cc2c1=O)OCO3)N1CCN(C(=O)c2ccco2)CC1	n	n	u
CN[C@@H](c1ccncc1)[C@@H](NC)c1ccncc1	x	n[11.4 µM]	x
COc1ccc(C(=O)Nc2cccc(C)c2)cc1	x	6.31µM	x
SMILES	PK Bst	Luciferase inh	GBA mod
Cc1noc(C)c1-c1cncnc1Nc1ccccc1	x	n[2.29 µM]	x
O=c1c(CCc2ccccc2)nc2cnc(N3CCOCC3)nc2n1C[C@H]1CCCO1	x	n[11.4 µM]	x
CN(C)c1ncc2nc(-c3ccc(F)cc3)c(=O)n(-c3ccccc3)c2n1	x	n[11.4 µM]	x
Clc1ccc(-c2cn3c(n2)CCC3)cc1	u	13µM	x
COc1cccc(-c2cncnc2NCCc2c[nH]c3ccc(OC)cc23)c1	x	n[2.29 µM]	x
CC(C)C(=O)Nc1ccc(-c2nc3cccnc3o2)cc1	x	5µM	x
CC(C)Oc1ccc(NC(=O)c2ccncc2)cc1	n	n	7.88
OC(c1ccc2c(c1)OCO2)c1nccc2ccccc12 (stereo not given)	x	n	x
CCN(CC)S(=O)(=O)c1ccc(Nc2cc(C)nc3ncnn23)cc1	n	n	n
CN(C)c1ccccc1C(=O)c1ccccc1N(C)C	x	25µM	u
COc1ccccc1CNc1nc(-c2ccoc2)nc2ccccc12	x	n[2.29 µM]	x
Cc1cc2nc(-c3ccc(NC(=O)C(C)C)cc3)oc2cc1C	x	n	x
Cc1nn(-c2nc3ccccc3s2)c(N)c1-c1ccccc1	1.64	3.98µM	n
CCOc1ccc(OCc2ccc(C(=O)N3CCCC3)o2)cc1	n	n	n
CCOc1ccccc1C(=O)Nc1ccccc1C(N)=O	n	n	n
Cc1cnc(CNc2ccnc(-c3ccccc3Cl)n2)cn1	x	n[2.29 µM]	x
CCOc1ccc(NC(=O)c2cccnc2C(=O)O)cc1	x	n	n
CCOc1ccc(C(=O)Nc2cccc(-c3nc4cccnc4o3)c2)cc1Cl	n	n	n
Oc1[nH]c2ccccc2c1/C=N/c1nccs1	u	25µM	n
Cn1c2ccccc2c2ncn(CCCN3CCOCC3)c(=O)c21	9.71	n	n
Brc1ccc(C2Nc3cccc4cccc(c34)N2)o1	x	n	x
CSc1nc2nc(C)cc(-c3ccccc3)n2n1	n	n	n
Cc1cc(-c2ccc(Cl)cc2)n2nc(N)nc2n1	u	n	n
O=C1OCCC1Sc1nnc(-c2ccc(Br)cc2)o1 (stereo not given)	x	16µM	n
CC(C)COc1ccc(-c2nnc(-c3ccncc3)o2)cc1	2.3	n	n
Cc1sc2nc(SCC(=O)NCc3ccco3)n(-c3ccccc3)c(=O)c2c1C	n	n	n
COc1ccc(N2CCN(Cc3cc(=O)oc4cc(C)c(Cl)cc34)CC2)cc1	n	n	5.27
